# Data: publication PMC5540273 (PLoS ONE, 2017)
# Experiments:
# Settings in all cases: concentration: 1 μM, replicates: in singlicate; n = 1
# [1] = system: T1, RSK2(Kin.Dom.1-N-terminal)
# T1 construct: gene RPS6KA3
# [2] = system: T2, RSK2(Kin.Dom.2-C-terminal)
# T2 construct: gene RPS6KA3
# [3] = system: T3, RSK3(Kin.Dom.1-N-terminal)
# T3 construct: gene RPS6KA2
# [4] = system: T4, RSK3(Kin.Dom.2-C-terminal)
# T4 construct: gene RPS6KA2
# [5] = system: T5, RSK4(Kin.Dom.1-N-terminal)
# T5 construct: gene RPS6KA6
# [6] = system: T6, RSK4(Kin.Dom.2-C-terminal)
# T6 construct: gene RPS6KA6
# [7] = system: S6K1
# [8] = system: SBK1
# [9] = system: SGK2
# [10] = system: SGK3
# [11] = system: SGK
# [12] = system: SIK2
# [13] = system: SIK
# [14] = system: SLK
# [15] = system: T7, SNARK
# T7 construct: gene NUAK2
# [16] = system: SNRK
# [17] = system: SRC
# [18] = system: SRMS
# [19] = system: SRPK1
# [20] = system: SRPK2
# 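Note: KINOMEscan kinase panel screen.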
structure (smiles),measurement,setting,value
O=C(NCCCN1CCOCC1)c1cccc(Nc2nccc(Nc3ccc(Oc4ccccc4)cc3)n2)c1 [GW663929],%Inh,[1],0%
same,%Inh,[2],11%
same,%Inh,[3],7%
same,%Inh,[4],10%
same,%Inh,[5],0%
same,%Inh,[6],20%
same,%Inh,[7],0%
same,%Inh,[8],1%
same,%Inh,[9],12%
same,%Inh,[10],19%
same,%Inh,[11],1%
same,%Inh,[12],12%
same,%Inh,[13],68%
same,%Inh,[14],8%
same,%Inh,[15],22%
same,%Inh,[16],0%
same,%Inh,[17],81%
same,%Inh,[18],97.5%
same,%Inh,[19],25%
same,%Inh,[20],19%
Cl.Oc1cccc(Nc2ccnc3cc(-c4ccncc4)ccc23)c1 [GW494601],%Inh,[1],12%
same,%Inh,[2],23%
same,%Inh,[3],0%
same,%Inh,[4],0%
same,%Inh,[5],0%
same,%Inh,[6],29%
same,%Inh,[7],0%
same,%Inh,[8],34%
same,%Inh,[9],0%
same,%Inh,[10],3%
same,%Inh,[11],12%
same,%Inh,[12],69%
same,%Inh,[13],72%
same,%Inh,[14],11%
same,%Inh,[15],12%
same,%Inh,[16],0%
same,%Inh,[17],100%
same,%Inh,[18],0%
same,%Inh,[19],46%
same,%Inh,[20],0%
O=C(NOCC1CC1)c1ccc(F)c(F)c1Nc1ccc(I)cc1Cl,%Inh,[1],0%
same,%Inh,[2],0%
same,%Inh,[3],0%
same,%Inh,[4],0%
same,%Inh,[5],0%
same,%Inh,[6],0%
same,%Inh,[7],0%
same,%Inh,[8],0%
same,%Inh,[9],0%
same,%Inh,[10],0%
same,%Inh,[11],0%
same,%Inh,[12],0%
same,%Inh,[13],1%
same,%Inh,[14],0%
same,%Inh,[15],0%
same,%Inh,[16],0%
same,%Inh,[17],0%
same,%Inh,[18],0%
same,%Inh,[19],0%
same,%Inh,[20],0%
O=C(c1ccc(-c2cc(-c3c[nH]nc3-c3ccccn3)ccn2)cc1)N1CCOCC1 [GW812171],%Inh,[1],31%
same,%Inh,[2],0%
same,%Inh,[3],0%
same,%Inh,[4],0%
same,%Inh,[5],9%
same,%Inh,[6],24%
same,%Inh,[7],13%
same,%Inh,[8],0%
same,%Inh,[9],0%
same,%Inh,[10],16%
same,%Inh,[11],2%
same,%Inh,[12],0%
same,%Inh,[13],0%
same,%Inh,[14],0%
same,%Inh,[15],16%
same,%Inh,[16],10%
same,%Inh,[17],1%
same,%Inh,[18],28%
same,%Inh,[19],0%
same,%Inh,[20],0%
Cc1ccc(C(=O)NCC(N)=O)cc1-n1c(C)cc(OCc2ccc(F)cc2F)c(Br)c1=O,%Inh,[1],0%
same,%Inh,[2],0%
same,%Inh,[3],22%
same,%Inh,[4],9%
same,%Inh,[5],0%
same,%Inh,[6],29%
same,%Inh,[7],3%
same,%Inh,[8],0%
same,%Inh,[9],0%
same,%Inh,[10],0%
same,%Inh,[11],0%
same,%Inh,[12],0%
same,%Inh,[13],6%
same,%Inh,[14],24%
same,%Inh,[15],0%
same,%Inh,[16],15%
same,%Inh,[17],16%
same,%Inh,[18],0%
same,%Inh,[19],0%
same,%Inh,[20],0%
Cn1ccc2ncnc(Oc3ccc(NC(=O)Nc4ccncc4)c(Cl)c3)c21,%Inh,[1],0%
same,%Inh,[2],0%
same,%Inh,[3],0%
same,%Inh,[4],0%
same,%Inh,[5],0%
same,%Inh,[6],0%
same,%Inh,[7],0%
same,%Inh,[8],0%
same,%Inh,[9],2%
same,%Inh,[10],0%
same,%Inh,[11],0%
same,%Inh,[12],0%
same,%Inh,[13],0%
same,%Inh,[14],0%
same,%Inh,[15],0%
same,%Inh,[16],0%
same,%Inh,[17],13%
same,%Inh,[18],0%
same,%Inh,[19],0%
same,%Inh,[20],0%
Cc1cn2c(=O)cc(N3CCOCC3)nc2n1Cc1cccc(Cl)c1Cl [GSK2334006],%Inh,[1],12%
same,%Inh,[2],25%
same,%Inh,[3],16%
same,%Inh,[4],0%
same,%Inh,[5],15%
same,%Inh,[6],13%
same,%Inh,[7],3%
same,%Inh,[8],0%
same,%Inh,[9],0%
same,%Inh,[10],0%
same,%Inh,[11],0%
same,%Inh,[12],3%
same,%Inh,[13],4%
same,%Inh,[14],32%
same,%Inh,[15],0%
same,%Inh,[16],1%
same,%Inh,[17],42%
same,%Inh,[18],0%
same,%Inh,[19],21%
same,%Inh,[20],0%
CN1c2ccc(NCc3ccc(F)cc3)cc2-c2c(cnn2C)S1(=O)=O,%Inh,[1],23%
same,%Inh,[2],31%
same,%Inh,[3],10%
same,%Inh,[4],22%
same,%Inh,[5],0%
same,%Inh,[6],98.7%
same,%Inh,[7],10%
same,%Inh,[8],0%
same,%Inh,[9],18%
same,%Inh,[10],4%
same,%Inh,[11],5%
same,%Inh,[12],11%
same,%Inh,[13],0%
same,%Inh,[14],0%
same,%Inh,[15],0%
same,%Inh,[16],0%
same,%Inh,[17],3%
same,%Inh,[18],0%
same,%Inh,[19],0%
same,%Inh,[20],0%
NS(=O)(=O)c1cccc(-c2ccc3ncc(N4CCOCC4)nc3c2)c1 [GSK1535721],%Inh,[1],15%
same,%Inh,[2],7%
same,%Inh,[3],0%
same,%Inh,[4],0%
same,%Inh,[5],0%
same,%Inh,[6],0%
same,%Inh,[7],10%
same,%Inh,[8],0%
same,%Inh,[9],0%
same,%Inh,[10],9%
same,%Inh,[11],9%
same,%Inh,[12],0%
same,%Inh,[13],0%
same,%Inh,[14],2%
same,%Inh,[15],1%
same,%Inh,[16],0%
same,%Inh,[17],0%
same,%Inh,[18],6%
same,%Inh,[19],0%
same,%Inh,[20],0%
Cc1nnc(-c2ccc(C)c(-c3ccc(C(=O)Nc4ccc(NS(C)(=O)=O)cc4)cc3)c2)o1 [GW702865],%Inh,[1],0%
same,%Inh,[2],0%
same,%Inh,[3],0%
same,%Inh,[4],0%
same,%Inh,[5],0%
same,%Inh,[6],0%
same,%Inh,[7],0%
same,%Inh,[8],0%
same,%Inh,[9],0%
same,%Inh,[10],4%
same,%Inh,[11],2%
same,%Inh,[12],0%
same,%Inh,[13],0%
same,%Inh,[14],0%
same,%Inh,[15],1%
same,%Inh,[16],0%
same,%Inh,[17],0%
same,%Inh,[18],2%
same,%Inh,[19],23%
same,%Inh,[20],34%
